According to the supplement of paper PMC11417369:
± gives the standard deviation of the averaged measurements. Over roughly 25,000 sequences, “ln(normalized median fluorescence intensity)” has its median near 8.6; the highest 2% begin near 10. Shown is part of a subset that was picked to be rich in the highest values.

Each sequence was assayed on PfAP2-EXP AP2 domain (GST-tagged) (assay: gcPBM binding intensity (ln(normalized median fluorescence intensity)); higher = stronger DNA binding).
Procedure, shortened: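 Probes on an Agilent 4 × 180k array were primer-extended, double-stranded and 36 bp long, taken from intergenic genomic regions, with negative controls added. GST-tagged P. falciparum DNA-binding domains from E. coli, about 25 μg on average, were applied to the array for 1 h in 1× PBS containing 1% milk, 0.2 mg/ml BSA, 0.5% salmon testes DNA and 0.03% Triton X-100. Binding intensity, obtained after Alexa488 anti-GST antibody detection and a 488 nm scan, is the highest Masliner-normalised natural-log median intensity across replicate spots of either probe orientation.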

Sequence	gcPBM binding intensity (ln)
GTTTGTATGTCCAAATGTACATATGATTTTATGAAA [XGTACX_site6595]	8.72 ± 0.28
ATTTTGTTATGAAACACACACATATAAATATAAATA [CACACA_site7679]	8.51 ± 0.3
AATGGTAATCCACATACACACACACCGACACATATA [CACACA_site8876]	8.72 ± 0.49
TAAAGTGTAAAATTCACACACATATATATATATATA [CACACA_site4883]	10.1 ± 0.36
AAAAGGAACGGACACACACACATATATATATATATA [CACACA_site5894]	10.2 ± 0.49
ATTGCGTGATAATAATGTACAAAAAGTAATTTATAT [XGTACX_site8339]	8.48 ± 0.45
AATAATAATAGTAATATGTACATATATATATATATA [TGCATGCA_negctrl_site542]	10.1 ± 0.33
AAAATATATAAACGCACATATATTTATGTATATATA [CACACA_negctrl_site163]	8.64 ± 0.49
ATTATTATATAGTGTGCATGCAATATTAATAAAACC [TGCATGCA_site245]	10.3 ± 0.4
CATAAAAATGGATACACACACATAATATATTTATAT [CACACA_site7669]	8.61 ± 0.4
CATACCTTTTAATGTACACACATTTCTTTTTTGTTA [CACACA_site892]	8.88 ± 0.28
TACAAGCCCAATTCAAGTACATATATATATATATAT [XGTACX_site5569]	10.2 ± 0.44
TTAAAAGAAAATAGGTGTACACATAATATATACATA [XGTACX_site7697]	8.92 ± 0.057
GTTTGGTGGTGTTTTGGTACGTACGGGGGGGTATGT [XGTACX_site1983]	10.6 ± 0.19
ATTATATAATAATGCATGCACCTTATTTTCATTTCA [GTGCAC_site9922]	9.99 ± 0.19
GGTTAGACGAAATATACATGCAATGGAAAATAAGTT [TGCATGCA_site23]	9.42 ± 0.24
AAAAAAAAAAAAAAAAGTACAAAAAGGAGAAAGATA [XGTACX_site7862]	8.9 ± 0.47
TAAGGATGAATCCTTTGTACATATATATATATATAT [XGTACX_site1242]	10.2 ± 0.28
AATACATTTATGAGCTGTACACATTTATTTGAGCTA [XGTACX_site7695]	8.51 ± 0.27
CACCCACCCACATACACACACATACACATATATATA [CACACA_site1722]	9.3 ± 0.45
AATCAATAAATAAAAACATGCATATATATATATATA [TGCATGCA_site438]	10.3 ± 0.47
GTATATATATATATATATATATATTTTTATTTATTT [CACACA_negctrl_site589]	8.65 ± 0.18
ATACATGAATAAATATGTACACATATAAAAACATAT [XGTACX_site2740]	8.68 ± 0.23

Sequence	gcPBM binding intensity (ln)
AAAATTATATTTTATAGAAATTTAAATAAATATATA [GTGCAC_negctrl_site199]	8.01 ± 0.38
AAAAGGAAAAATATCACACATATATATATATATATA [CACACA_site5586]	10.2 ± 0.34
TATATATATAAAATATGTACATAAAATTATTTATTT [XGTACX_site7666]	8.61 ± 0.26
TATAAATATATATATACACACACATACACAAAAAAA [CACACA_site9191]	8.96 ± 0.54
TATTTATTCTCCAACACACACACATATATTTATATA [CACACA_site7376]	8.69 ± 0.53
AAAATACCCGGACACACACACATATATATATATATT [CACACA_site6137]	8.83 ± 0.31
ATAAAATTTTATATGGGTACATAATATAATATATAT [XGTACX_site8160]	8.84 ± 0.41
GGATAAAATGCTACGAGTACATAAGCATTTTTCCCT [XGTACX_site7796]	8.73 ± 0.35
ATAATATAATATATATGTACACATCCTTTTTGTGTA [XGTACX_site2879]	8.62 ± 0.4
TAGCCATTTTTATATTGTACTTATATAATCACATTT [XGTACX_site4407]	8.72 ± 0.4
TTTTGTTGCTCTTTTTTTTTTTTTTTTAACTGTATG [CACACA_negctrl_site1072]	8.57 ± 0.43
TTTTTTATTAAATATATATAATAATAATAATTTGTA [CACACA_negctrl_site1719]	7.9 ± 0.37
TATATATATATATATACACACACACCCACCAAAGCG [CACACA_site7904]	10.3 ± 0.26
ATTTTTTTTGTAAAAGTGCATATATATATATATATA	10.4 ± 0.35
AACACAAGAACAGAACGTACACACACATATATATAT [XGTACX_site7347]	9.76 ± 0.16
AAAATTAATAAATAAACACACATATTTATATTTATA [CACACA_site7266]	8.03 ± 0.41
CAAACAATTAAACAAACACACATATACAAGTATATA [CACACA_site8639]	8.38 ± 0.36
TGCAAAAAAAAAAAAAAAAAATATATGGAAATATAT [GTGCAC_negctrl_site257]	8.54 ± 0.19
ATATATATATATACATGTACATATATACATTATATT [XGTACX_site936]	9.99 ± 0.45
GATGCTAAAATTTATACACACAAAAAAAAAAAATTC [CACACA_site3284]	8.47 ± 0.46
TGGTATTAAGGAGAGGGTACAAAAAAAAAAAAAAAA [XGTACX_site1668]	8.28 ± 0.49
ATATAGATGCATAATACACACATCAGATAATTAACC [CACACA_site6871]	8.64 ± 0.33
TTTTGTTTAAAAAAAAAAAACAAAAAAAAGCAATTA [CACACA_negctrl_site314]	8.32 ± 0.51

Sequence	gcPBM binding intensity (ln)
AAAAAAAATATATTACAAAACTTAGGATCCTAATAT [CACACA_negctrl_site470]	8.48 ± 0.39
AAAAATAAAATAAAGAAGGAAAATAAAAAAATAAGG [CACACA_negctrl_site1811]	8.79 ± 0.44
CAAAGTATTATGATTACACACATGTGCTTTTTTCTT [CACACA_site163]	8.57 ± 0.42
TTATATGGATATACAGTGCATATATACATATAAGTG	8.61 ± 0.26
ATTTCCTGGCTACTGTGTACTGACCTCCAGACTGCT [XGTACX_site2005]	8.81 ± 0.55
CGAACAAACAAATAAACACACAAAAAAAGATATATA [CACACA_site6944]	8.72 ± 0.57
GAATCACTAATTTTTTTACACACCACAATTTAATTT [CACACA_site8311]	8.94 ± 0.47
TATATATATATATATACACACATATATATAAATATA [CACACA_site2035]	10.2 ± 0.26
ACATGTATACTTTTTACGAAAAAAAAAAAAAAAAAA [CACACA_negctrl_site1638]	8.09 ± 0.45
ATTATTTTAATAAAACGTACAAAATATAAATCAAAA [XGTACX_site3770]	8.73 ± 0.45
AAAAAAAAAAAAAAAAGTACATATATTATATATATA [XGTACX_site2983]	8.9 ± 0.099
ATAGAAATAAAATAAAATAAAAAAAAAATAATGAAA [CACACA_negctrl_site1565]	8.64 ± 0.43
AAATTTGAAGAATATTGTACGCATAATAATTAAATA [XGTACX_site4300]	8.82 ± 0.41
TGATAATTTCATTTTGCATGTGACAATACAAGATGT [TGCATGCA_site203]	8.59 ± 0.18
TGAATTTACAAAATCATGCACTTAATTACAGAATAA	8.38 ± 0.26
ATAAAAAAAGATGAACGTACATATATTTTAAAAATC [XGTACX_site5950]	8.7 ± 0.45
AAAAAACAAAAACACACACACACATATATATATATA [CACACA_site3654]	9.94 ± 0.36
TTTTTTTATTATTCTTATATAAAAATTTTTTTTAAT [CACACA_negctrl_site159]	8.27 ± 0.45
TACACAAATATATATATATATATATATATATATATA [XGTACX_negctrl_site305]	10.2 ± 0.14
CATATATAAAAAAACACACACATATATATATATATA [CACACA_site1195]	10.2 ± 0.61
AAAAAAAAAAATATCACACACACATAAATATAAACC [CACACA_site2278]	8.77 ± 0.49
AATAAATAAAGAAGTACACACATATATATATATATA [CACACA_site4314]	10.1 ± 0.41
ATATATATAAATATATGTACATAAATATATTTGTAA [XGTACX_site6715]	8.47 ± 0.42

Sequence	gcPBM binding intensity (ln)
ATAAAAAGCTAAAAAGTGCAAAAAGTAAATATTTAA	9 ± 0.44
TATTTTAACTTCTCATGTACATATATTATGTCTATA [XGTACX_site249]	9.01 ± 0.39
TTATACACAAAAAAAAAAATATATATATATATATAT [XGTACX_negctrl_site5]	10.2 ± 0.61
TTGTAATATCTTGTCACACATATATATATATATATA [CACACA_site4937]	10.2 ± 0.57
TATTTGTTGTGAGTCACACATATATATATATATATA [CACACA_site4240]	10.3 ± 0.42
ATATAAATAAAGAAATATATATATATATATATATAT [GTGCAC_negctrl_site668]	10.2 ± 0.88
AAAAAAAAAAAAAAAAAAAAAAAAATATATATATAT [CACACA_negctrl_site436]	10 ± 0.31
TATGTAACCTGTTTTACACACCCCCACCCCCCTCTT [CACACA_site319]	10.3 ± 0.17
CTTTTCTATTTTTTCGTGCACTATAAATATTTTAAT	9.6 ± 0.23
ACAAATAAATATATATGTACATATATTTTTTTATTT [XGTACX_site2989]	8.56 ± 0.37
AAAAAAAAAAAACACACACACACACTAATATATAAA [CACACA_site8302]	8.47 ± 0.56
ATATAGAACACCTGTGCATGCAAGTGCTAAAAAATT [TGCATGCA_site213]	10.175 ± 0.007
CTTTTTTTTTTGGGGGTGCATGCAAGACATATATTT [GTGCAC_site9660]	10.51 ± 0.028
AAAAAATGGATGATCACACACTTCATAAAAATTGCA [CACACA_site5256]	8.46 ± 0.49
CCCCCCCACGAACACACACACATACATACCACATAT [CACACA_site7149]	10.41 ± 0.028
CAGACATATTAAAAGAGTACATATATATATATATAT [XGTACX_site1158]	10.3 ± 0.28
CAACACTTAGATTTTAAGTTCACTGGTTAATATATA [CACACA_negctrl_site707]	8.12 ± 0.4
ACTAATTACTATAAAACACACATATATATATATATA [CACACA_site2591]	10.2 ± 0.29
ATATATATATATATATGTACATATATTTGTAATGTC [XGTACX_site8074]	10.2 ± 0.43
ATATTTCAAAATGAAAGTACATATAAAAATTATACA [XGTACX_site3787]	8.31 ± 0.29
